According to PubChem BioAssay (NCI):
Where “and” joins values, the source holds several entries; their conditions need not be identical. Equal entries are not always repeated. The panel holds about 83,000 compounds, 20% with a hit somewhere; the sample as a whole holds those more often.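 Interpretation: 100, growth as untreated; towards 0, rising growth inhibition; 0, no net growth; 0 to -100, cell death. Compounds scoring below 10 were considered active.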 The source holds several records for some structures; these can differ, active in one and inactive in another. Calls of active or inactive are those of the source.

Assays:
Experiment in all cases: NCI-60 one-dose screen, 48 h (100 = growth as untreated, 0 = no growth, -100 = all killed)
Settings in all cases: 10 µM unless noted
[1] = system: SK-MEL-2 melanoma
[2] = system: EKVX NSCLC
[3] = system: SN12C renal
[4] = system: UO-31 renal
[5] = system: TK-10 renal
[6] = system: ACHN renal
[7] = system: CAKI-1 renal
[8] = system: A498 renal
[9] = system: CCRF-CEM leukemia
[10] = system: MOLT-4 leukemia
[11] = system: SR leukemia
[12] = system: RPMI-8226 leukemia
[13] = system: OVCAR-8 ovarian
[14] = system: OVCAR-5 ovarian
[15] = system: OVCAR-4 ovarian
[16] = system: SK-OV-3 ovarian
[17] = system: IGROV1 ovarian
[18] = system: OVCAR-3 ovarian
[19] = system: HS 578T breast
[20] = system: NCI/ADR-RES ovarian

Measured: growth

CN1CCN(C2CCN(C(=O)Nc3cc(Oc4ccc(NC(=O)C5(C(=O)Nc6ccc(F)cc6)CC5)c(F)c4)ccn3)CC2)CC1
-3.96% (active) and 53.5% (inactive): [6]
3.24% (active) and 99.4% (inactive): [2]
inactive: [1] 81.3% | [19] 56.7% | [20] 13.3% and 99.5%
-55% (active) and 91.6% (inactive): [13]
-55.1% (active) and 50.6% (inactive): [3]
-58.6% (active) and 55.3% (inactive): [17]
-38.9% (active) and 105% (inactive): [12]
-5.41% (active) and 83.2% (inactive): [15]
-51.1% (active) and 74.6% (inactive): [16]
-34.8% (active) and 44.8% (inactive): [7]
2.87% (active) and 108% (inactive): [18]
-10.9% (active) and 86.6% (inactive): [10]
-47.9% (active) and 98.4% (inactive): [5]
-68.6% (active) and 92.8% (inactive): [8]
-61.7% (active) and 92.4% (inactive): [4]
0.274% (active) and 101% (inactive): [9]
-10.9% (active) and 94.3% (inactive): [14]
-22.9% (active) and 58.4% (inactive): [11]

O=C(Cc1cccc2ccccc12)N/N=C/c1ccc2c(c1)CCC2
inactive: [1] 84.6% | [2] 78.8% | [3] 84% | [4] 63.3% | [5] 89.4% | [6] 83.4% | [7] 66.1% | [8] 72.7% | [9] 65.2% | [10] 47.9% | [11] 23% | [12] 75.1% | [13] 72.3% | [14] 80.9% | [15] 104% | [16] 83.2% | [17] 47.8% | [18] 75.8% | [20] 31%

Oc1c(CN2CCCCC2)ccc2cccnc12
inactive: [1] 96.9% and 82.4% | [2] 71.3% | [3] 58.2% and 59.2% | [5] 40.8% and 48.7% | [8] 61.4% and 62.9% | [9] 16.6% | [10] 38.2% and 36% | [11] 32.4% and 33.2% | [12] 58.5% | [13] 33.1% and 23.3% | [14] 68.9% and 51.1% | [15] 29.3% | [16] 54.5% and 50.8% | [17] 46% and 55.3% | [18] 14.4% and 52.7% | [19] 89.5% and 89.1%
active: [4] 8.37% and -0.287% | [6] 7.15% and 9.28% | [7] 2.08% | [20] 7.05% and 4.34%

CC(C)(C)c1ccc(O)c(CNC2CCCCC2)c1
inactive: [1] 94.6% | [2] 108% | [3] 102% and 91.4% | [4] 65.7% and 78.9% | [5] 92.4% | [6] 116% and 91.3% | [7] 111% and 97.5% | [8] 110% and 91.8% | [9] 91.8% and 86.6% | [10] 98.1% and 81.2% | [11] 80% and 83.5% | [12] 82% and 74.9% | [13] 101% and 88.9% | [14] 106% and 93% | [15] 82.8% | [16] 108% and 97.8% | [17] 97.7% and 92% | [18] 111% and 92.8% | [19] 89.2% and 89.9% | [20] 98.5%

Nc1ccc(N=Nc2ccc(S(=O)(=O)O)cc2)cc1S(=O)(=O)O
inactive: [1] 98.7% and 82.5% | [2] 96.3% and 109% | [3] 105% and 96.1% | [4] 81.4% and 93.4% | [5] 115% and 97.6% | [6] 99.8% and 100% | [7] 79.6% and 88.4% | [8] 102% and 111% | [9] 83.6% and 46.6% | [10] 108% and 117% | [11] 108% and 157% | [12] 86.7% and 40.2% | [13] 96.5% and 79.6% | [14] 101% and 107% | [15] 118% and 87.9% | [17] 79.3% and 76.1% | [18] 108% and 210% | [19] 83.7% and 88.9% | [20] 95.6% and 99.4%

CC1(c2ccc3ccccc3c2)CCC(=O)O1 (stereo unspecified)
inactive: [1] 86.6% | [2] 111% | [3] 102% | [4] 81.1% | [5] 93.5% | [6] 101% | [7] 100% | [8] 113% | [9] 105% | [10] 95.2% | [11] 92.2% | [12] 109% | [13] 101% | [14] 102% | [15] 110% | [16] 95.3% | [17] 102% | [18] 105% | [20] 105%

O=C(O)C1(C(=O)O)CCC1.[NH2-].[NH2-].[Pt+2]
inactive: [1] 97.8% and 104% | [2] 97.1% and 106% | [3] 102% and 103% | [4] 75.6% and 103% | [5] 111% and 104% | [6] 96.4% and 103% | [7] 88% and 81.1% | [8] 111% and 98.4% | [9] 90.8% | [10] 113% and 67% | [11] 122% and 50.7% | [12] 104% | [13] 102% | [14] 97.6% and 83.7% | [15] 109% and 92.2% | [16] 104% and 107% | [17] 95.6% | [18] 117% and 105% | [19] 105% and 112% | [20] 103% and 99.7%

COC(=O)/C=C/c1cc(O)c2c(c1)C(C(=O)OC)C(c1ccc(O)c(O)c1)O2 (stereo unspecified)
inactive: [1] 50.6% and 49.3% | [2] 35.2% and 38.2% | [3] 29.5% and 24.6% | [4] 38.1% and 40.4% | [5] 55% and 51.8% | [6] 26.2% and 27.2% | [7] 17.5% and 18.5% | [9] 13.5% and 16% | [10] 17.8% and 21.7% | [12] 36% and 34.4% | [13] 13.3% and 14.7% | [14] 69.3% and 54.7% | [15] 52.9% and 43.8% | [17] 44.6% and 38.3% | [19] 33.2% and 44.9% | [20] 18.3% and 15.8%
5.46% (active) and 10.8% (inactive): [11]
active: [18] -1.91% and 9.26%
18.2% (inactive) and 6.71% (active): [8]

CCOc1ccc2c(S(=O)(=O)O)cccc2c1[N+](=O)[O-]
inactive: [1] 117% and 109% | [2] 99.2% and 88.5% | [3] 106% and 103% | [4] 71.5% and 79.1% | [5] 104% and 126% | [6] 103% and 105% | [7] 87% and 96.1% | [8] 95% and 116% | [9] 90.6% and 107% | [10] 86.8% and 96.4% | [11] 100% and 94.2% | [12] 98.1% and 95.9% | [13] 104% and 97.6% | [14] 102% and 112% | [15] 123% and 109% | [16] 102% and 106% | [17] 96.3% and 114% | [18] 107% and 112% | [19] 102% and 94.5% | [20] 103% and 106%
